Laboratory results from PubChem BioAssay (NCI).
About 79,000 compounds went through this panel and 15% of them were active in at least one assay; those are over-represented in the sample as a whole. A number with no mark means an inactive call. Calls of active or inactive are those of the source. No stated cut-off is given here; in the data, active means growth inhibition above about 70%; inactive means the rest.

How the values were obtained:
[1] = NCI Yeast Anticancer Drug Screen. Data for the rad50 strain (AID 155);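 further: 0% = growth of vehicle-only cultures of the same strain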; conditions: S. cerevisiae rad50 strain growth inhibition; at 50.0 µM; hits give high values
Method in brief: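 Yeast carrying a defined DNA repair defect were exposed to test compounds, and growth was compared with vehicle-treated controls to give percent inhibition.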

[2] = NCI Yeast Anticancer Drug Screen. Data for the mec2-1 strain (AID 157); conditions: S. cerevisiae mec2-1 strain, at 50.0 µM, hits give high values
Method in brief: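 Test agents were screened against the mec2-1 yeast strain, with defined DNA repair or cell cycle alteration. Growth was scored as inhibition against vehicle-only controls.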

[3] = NCI Yeast Anticancer Drug Screen. Data for the sgs1 mgt1 strain (AID 161);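 further: 0% = growth of cultures given vehicle only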; conditions: S. cerevisiae sgs1 mgt1 strain, at 50.0 µM, hits give high values
Method in brief: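 Inhibition of yeast growth, normalised to vehicle-treated controls, is reported for a strain bearing genetic alterations in DNA damage repair.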

[4] = NCI Yeast Anticancer Drug Screen. Data for the cln2 rad14 strain (AID 165);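 further: 0% = growth equal to vehicle treated cultures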; conditions: S. cerevisiae cln2 rad14 strain, at 50.0 µM, hits give high values
Method in brief: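 Growth of compound-exposed yeast (cln2 rad14 genotype) measured and expressed as inhibition relative to vehicle.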

[5] = NCI Yeast Anticancer Drug Screen. Data for the bub3 strain (AID 167); conditions: S. cerevisiae bub3 mutant strain, at 50.0 µM, hits give high values
Method in brief: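 Compounds were applied to a genetically altered yeast strain carrying a cell-cycle control defect. Growth inhibition was scored against vehicle-treated controls.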

[6] = NCI Yeast Anticancer Drug Screen. Data for the mlh1 rad18 strain (AID 175); conditions: S. cerevisiae mlh1 rad18 strain growth inhibition; at 50.0 µM; hits give high values
Method in brief: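 In this whole-cell yeast screen, a strain with altered DNA damage repair is challenged with compound, and its growth is measured against matched vehicle-treated controls.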

## C/C=C/C(=O)OCCC[N+](C)(C)C
[1]
  growth inhibition: 8.8%
[2]
  growth inhibition: 12.3%
[3]
  growth inhibition: 2.8%
[4]
  growth inhibition: -0.95%
[5]
  growth inhibition: 13.9%
[6]
  growth inhibition: -23.8%

## Cn1cnc2ncnc(NCc3ccc(Cl)c(Cl)c3)c21
[1]
  growth inhibition: -1.45%
[2]
  growth inhibition: 18.9%
[3]
  growth inhibition: -7.35%
[4]
  growth inhibition: -21.2%
[5]
  growth inhibition: 4.6%
[6]
  growth inhibition: -25.1%

## CC(=O)[CH-]C(=O)c1ccccc1.CC(=O)[CH-]C(=O)c1ccccc1.CCCCCCCCCCCCCCCCCC(=O)[O-].CCCCCCCCCCCCCCCCCC(=O)[O-].[Ti+4]
[1]
  growth inhibition: 11.2%
[2]
  growth inhibition: -11.2%
[3]
  growth inhibition: -6.55%
[4]
  growth inhibition: -9.7%
[5]
  growth inhibition: 2%
[6]
  growth inhibition: -0.45%

## CC(=O)Nc1ccc2c(c1)Cc1cc(Cl)c(Cl)cc1-2
[1]
  growth inhibition: 57.5%
[2]
  growth inhibition: -4.05%
[3]
  growth inhibition: 31.7%
[4]
  growth inhibition: -17.1%
[5]
  growth inhibition: -3.7%
[6]
  growth inhibition: 37.6%

## COc1c(NC(=O)c2ccccc2Cl)cccc1[N+](=O)[O-]
[1]
  growth inhibition: -1%
[2]
  growth inhibition: 1.3%
[3]
  growth inhibition: 13.8%
[4]
  growth inhibition: -6.75%
[5]
  growth inhibition: 16.9%
[6]
  growth inhibition: 20.2%

## CCOC(=O)C1=C(c2ccccc2)OC(N)=C(C#N)C1c1ccccc1 (stereo not drawn)
[1]
  growth inhibition: -16.9%
[2]
  growth inhibition: -8.4%
[3]
  growth inhibition: -17.6%
[4]
  growth inhibition: 7.6%
[5]
  growth inhibition: 25.3%
[6]
  growth inhibition: -4.85%

## Cc1cc(Cl)ccc1OCC(=O)OCC(C)(C)[N+](=O)[O-]
[1]
  growth inhibition: 6.05%
[2]
  growth inhibition: 19.1%
[3]
  growth inhibition: 20.4%
[4]
  growth inhibition: -80.2%
[5]
  growth inhibition: 36.6%
[6]
  growth inhibition: 33.7%

## CCC(=O)Nc1cccc([N+](=O)[O-])c1OC
[1]
  growth inhibition: -5.35%
[2]
  growth inhibition: 23.4%
[3]
  growth inhibition: -7.45%
[4]
  growth inhibition: -52.2%
[5]
  growth inhibition: 9.15%
[6]
  growth inhibition: -15.2%

## CCC1(CC)SCc2nc3ccccc3n21
[1]
  growth inhibition: 23%
[2]
  growth inhibition: 18.2%
[3]
  growth inhibition: 58.3%
[4]
  growth inhibition: 29.3%
[5]
  growth inhibition: 58.8%
[6]
  growth inhibition: 42.3%

## NNc1c(F)c(F)c2c(F)c(F)c(F)c(F)c2c1F
[1]
  growth inhibition: 97.8% (active)
[2]
  growth inhibition: 96.5% (active)
[3]
  growth inhibition: 95.5% (active)
[4]
  growth inhibition: 94.5% (active)
[5]
  growth inhibition: 97.7% (active)
[6]
  growth inhibition: 97.5% (active)

## O=C(c1cccc([N+](=O)[O-])c1)N1CCCCC1
[1]
  growth inhibition: 1.4%
[2]
  growth inhibition: -11.8%
[3]
  growth inhibition: 16.2%
[4]
  growth inhibition: -17.1%
[5]
  growth inhibition: 4.1%
[6]
  growth inhibition: -5.05%

## C=C[C@]1(C)CC(=O)C(C(C)C=O)[C@]12C(=O)Oc1cccc(C)c1C2=O (stereo partly drawn)
[1]
  growth inhibition: 63.9%
[2]
  growth inhibition: 85.5% (active)
[3]
  growth inhibition: 79% (active)
[4]
  growth inhibition: 58.1%
[5]
  growth inhibition: 71.8% (active)
[6]
  growth inhibition: 86.7% (active)

## CC1C(=O)C(O)CC2C1(C)CCC1C2(C)CCC2(C)C3CC(C)(C)CCC3(C)CCC12C (stereo not drawn)
[1]
  growth inhibition: -7.2%
[2]
  growth inhibition: -2.6%
[3]
  growth inhibition: -6.45%
[4]
  growth inhibition: 1.2%
[5]
  growth inhibition: 5.45%
[6]
  growth inhibition: -4.7%

## O=c1c2ccccc2n2nnc3ccc(NCCNCCO)c1c32
[1]
  growth inhibition: -15.1%
[2]
  growth inhibition: 2.8%
[3]
  growth inhibition: -0.7%
[4]
  growth inhibition: 23.3%
[5]
  growth inhibition: -0.45%
[6]
  growth inhibition: -1.3%

## CC1(C)C=C(C(Br)c2cccc(Cl)c2)C(=O)c2ccccc21 (stereo not drawn)
[1]
  growth inhibition: 98.3% (active)
[2]
  growth inhibition: 99.6% (active)
[3]
  growth inhibition: 99.8% (active)
[4]
  growth inhibition: 99% (active)
[5]
  growth inhibition: 98.8% (active)
[6]
  growth inhibition: 99.3% (active)

## Cc1cccc(C)c1NC(=O)Nc1cccc(C#N)c1
[1]
  growth inhibition: -0.3%
[2]
  growth inhibition: -10.8%
[3]
  growth inhibition: 7.35%
[4]
  growth inhibition: 15.3%
[5]
  growth inhibition: -0.55%
[6]
  growth inhibition: 17.4%

## CC1(c2ccccc2)CCCCC1OC(N)=O (stereo not drawn)
[1]
  growth inhibition: 4.3%
[2]
  growth inhibition: -21.9%
[3]
  growth inhibition: -13.9%
[4]
  growth inhibition: 27.5%
[5]
  growth inhibition: 7.2%
[6]
  growth inhibition: -5.15%

## O=C(O)c1ccc(N=C=S)cc1O
[1]
  growth inhibition: -1.95%
[2]
  growth inhibition: -8.75%
[3]
  growth inhibition: -2.1%
[4]
  growth inhibition: -12.8%
[5]
  growth inhibition: 3.8%
[6]
  growth inhibition: -1.8%

## O=c1[nH]c(-c2cccc(F)c2)nc2ccccc12
[1]
  growth inhibition: 16.9%
[2]
  growth inhibition: -10.9%
[3]
  growth inhibition: 3.1%
[4]
  growth inhibition: 19.2%
[5]
  growth inhibition: -7.4%
[6]
  growth inhibition: 10.2%

## Clc1ccc2c(c1)nnn2OC1CCCC1
[1]
  growth inhibition: 10.4%
[2]
  growth inhibition: -3.7%
[3]
  growth inhibition: -11.1%
[4]
  growth inhibition: -24.9%
[5]
  growth inhibition: -10.8%
[6]
  growth inhibition: -6.8%

## CC(O)c1ccc(C(O)/C(=N\NC(=O)c2ccncc2)c2nc3ccc([N+](=O)[O-])cc3[nH]c2=O)cc1 (stereo not drawn)
[1]
  growth inhibition: -5.95%
[2]
  growth inhibition: -10.2%
[3]
  growth inhibition: 15.2%
[4]
  growth inhibition: -60.7%
[5]
  growth inhibition: -5.1%
[6]
  growth inhibition: -2.25%

## COC(=O)[C@@H](N1C(=O)c2ccccc2C1=O)C1(C)CC(Cl)=NO1 (stereo partly drawn)
[1]
  growth inhibition: -14.4%
[2]
  growth inhibition: 2.75%
[3]
  growth inhibition: -14.7%
[4]
  growth inhibition: -11.8%
[5]
  growth inhibition: 4.45%
[6]
  growth inhibition: 12.1%

## CC1CCC(=O)NCCCCC(=O)N1 (stereo not drawn)
[1]
  growth inhibition: 22.9%
[2]
  growth inhibition: 1.85%
[3]
  growth inhibition: 25.3%
[4]
  growth inhibition: 15.6%
[5]
  growth inhibition: 3.45%
[6]
  growth inhibition: 26.6%

## CCOC(CCC#N)c1ccc(C)cc1 (stereo not drawn)
[1]
  growth inhibition: 10.2%
[2]
  growth inhibition: 5.65%
[3]
  growth inhibition: 34.1%
[4]
  growth inhibition: 25.2%
[5]
  growth inhibition: 0.8%
[6]
  growth inhibition: 22.3%

## Cc1noc2cccc(O)c12
[1]
  growth inhibition: 0.95%
[2]
  growth inhibition: 12.6%
[3]
  growth inhibition: 15.8%
[4]
  growth inhibition: 10.9%
[5]
  growth inhibition: 1.25%
[6]
  growth inhibition: 34.6%

## Cc1cc(OCCN(C)C)cc(C)c1Cl
[1]
  growth inhibition: -2%
[2]
  growth inhibition: -0.75%
[3]
  growth inhibition: 25.1%
[4]
  growth inhibition: 37.6%
[5]
  growth inhibition: -16.9%
[6]
  growth inhibition: 8.8%

## CCN(CC)C(=O)N1C=CC(C)C=C1
[1]
  growth inhibition: -30.4%
[2]
  growth inhibition: -15.1%
[3]
  growth inhibition: -15.4%
[4]
  growth inhibition: -43.1%
[5]
  growth inhibition: 10.9%
[6]
  growth inhibition: 5.5%

## CCN(CCO)CC(=O)c1cc(Cl)ccc1OC
[1]
  growth inhibition: -3.85%
[2]
  growth inhibition: 13.6%
[3]
  growth inhibition: 16.2%
[4]
  growth inhibition: -37%
[5]
  growth inhibition: 6.55%
[6]
  growth inhibition: 19.4%

## Cc1cc(C)cc(OCCC(=O)O)c1
[1]
  growth inhibition: -1.4%
[2]
  growth inhibition: -16.6%
[3]
  growth inhibition: -10.4%
[4]
  growth inhibition: 21.7%
[5]
  growth inhibition: 2.95%
[6]
  growth inhibition: 7.1%

## CCCCNC(=S)/N=C/c1c(O)c2ccccc2[nH]c1=O
[1]
  growth inhibition: -39.7%
[2]
  growth inhibition: -15.2%
[3]
  growth inhibition: -52.9%
[4]
  growth inhibition: -18.9%
[5]
  growth inhibition: 3.9%
[6]
  growth inhibition: -41%

## COC(=O)C(C)(NC(=O)C(CC(=O)OC(C)(C)C)NC(=O)OC(C)(C)C)c1ccccc1 (stereo not drawn)
[1]
  growth inhibition: 41.5%
[2]
  growth inhibition: 16%
[3]
  growth inhibition: 46.5%
[4]
  growth inhibition: 35.8%
[5]
  growth inhibition: 36.7%
[6]
  growth inhibition: 36%

## Cc1ccc(NC(=O)Nc2ccc(Cl)c(Cl)c2)c(C)c1
[1]
  growth inhibition: -6.05%
[2]
  growth inhibition: 11.2%
[3]
  growth inhibition: -1.75%
[4]
  growth inhibition: -16.6%
[5]
  growth inhibition: -4.2%
[6]
  growth inhibition: -20.9%

## N#Cc1cccc2c(S(=O)(=O)O)cccc12
[1]
  growth inhibition: -12.9%
[2]
  growth inhibition: 4.5%
[3]
  growth inhibition: 11.6%
[4]
  growth inhibition: -17.3%
[5]
  growth inhibition: -2.85%
[6]
  growth inhibition: -10.8%

## CC(c1ccccc1)N1COc2cc3c(cc2C1)CN(C(C)c1ccccc1)CO3 (stereo not drawn)
[1]
  growth inhibition: -11.8%
[2]
  growth inhibition: 0.4%
[3]
  growth inhibition: -6.8%
[4]
  growth inhibition: -28.3%
[5]
  growth inhibition: -1.3%
[6]
  growth inhibition: 6.7%

## O=C1C(NS(=O)(=O)c2ccccc2)=C(n2cnc3ccccc32)C(=O)c2ccccc21
[1]
  growth inhibition: 0.75%
[2]
  growth inhibition: 4.4%
[3]
  growth inhibition: 12.1%
[4]
  growth inhibition: -1.95%
[5]
  growth inhibition: 1.65%
[6]
  growth inhibition: -58.8%

## N#CCCN(CCC#N)c1ccc(C(=O)NN)cc1
[1]
  growth inhibition: -18.1%
[2]
  growth inhibition: -15.9%
[3]
  growth inhibition: -3.2%
[4]
  growth inhibition: 25.2%
[5]
  growth inhibition: -8.8%
[6]
  growth inhibition: -5.3%

## Cc1ccc(Nc2ccc(O)cc2)cc1
[1]
  growth inhibition: 40.4%
[2]
  growth inhibition: -2.1%
[3]
  growth inhibition: 29.5%
[4]
  growth inhibition: -8.25%
[5]
  growth inhibition: -10.8%
[6]
  growth inhibition: 26%

## O=[N+]([O-])c1ccc2[nH]c3nc4ncccc4nc3c2c1
[1]
  growth inhibition: -3.4%
[2]
  growth inhibition: 3.35%
[3]
  growth inhibition: 4.7%
[4]
  growth inhibition: -20.1%
[5]
  growth inhibition: 0.25%
[6]
  growth inhibition: 0.7%
